Myeloid diff 2 = promotes myeloid progenitor differentiation; calls only at 10 µM; 360,000 compounds, 1% hits; ER-HoxA9 myeloid progenitors, lysozyme-GFP differentiation, flow cytometry;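 active means normalized GFP-positive differentiation at or above the plate's own cutoff, the solvent-only control mean plus 3 SD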;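 further: cells exposed to compound for four days before flow analysis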
NadD inh = NadD (S. aureus) enzyme inhibition; 360,000 compounds, 0.78% hits; AID 602399; inhibition, % at 20 µM; purified NadD enzyme, colorimetric absorbance read-out; in the data active means inhibition above about 26%
CendR NRP1 mod = NRP-1/CendR interaction modulation | FAM-RPARPAR peptide binding to NRP-1, fluorescence polarization | 360,000 compounds, 0.85% hits | inhibition, % at 25 µM;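 active means inhibition or corrected inhibition above about 18%, plus a signal ratio from 0.5 to 1.5, limit read from the data, passing the limit was not always enough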
FAS-TE inh = inhibitors of human fatty acid synthase thioesterase domain; 360,000 compounds, 0.67% hits; P49327; inhibition, % at 15 µM; recombinant FAS-TE, OMFH fluorogenic substrate, fluorescence endpoint;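 active means compounds whose normalised, plate-corrected inhibition of enzyme fluorescence in the single-dose primary screen is 50% or more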
CRFBP-R2 block = CRF-BP/CRF-R2 complex antagonism; AID 588475; inhibition, % at 11.8 µM; 350,000 compounds, 0.59% hits; HEK293 CRF-R2/CRF-BP, CRF-induced calcium fluorescence;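 active means inhibition of the ligand-induced calcium signal above about 50% at the single tested concentration, limit read from the data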
Myeloid diff CP1 = promotes myeloid progenitor differentiation; shares compounds with Myeloid diff 2; ER-HoxA9 myeloid progenitors, GFP/Mac1 double-positive flow; calls only; 2,300 compounds, 2% hits;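 active means share of green or green-and-red cells above 9 and 9% in run 1 or 4 and 3% in run 2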
GFP autofluor = compound fluorescence in myeloid differentiation counter-screen | shares compounds with Myeloid diff 2 | ER-HoxA9 myeloid progenitors, no estrogen, GFP autofluorescence flow cytometry; vehicle wells 0%, positive control 100% | fluorescence response, % (concentration not given with the values) | 2,300 compounds, 7.4% hits | AID 651707;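 active means over 5% cells positive for green fluorescent reporter, or over 2% positive for both it and APC stain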
Calls only; n = inactive; x = no result given; + = active, no number. Sampled rows, rich in hits. Any-hit rate of the full collection: about 3.6%.

SMILES	Myeloid diff 2	NadD inh	CendR NRP1 mod	FAS-TE inh	CRFBP-R2 block	Myeloid diff CP1	GFP autofluor
c1coc(C2Nc3ccccc3-c3nc4ccccc4n32)c1 (stereo not given)	n	n	n	n	n	n	n
Oc1ccc(N2CCN(c3nnnn3-c3ccccc3)CC2)cc1	+	n	n	n	n	n	n
Cc1cc(C)n2c(NC3CCCC3)c(-c3cc4ccccc4o3)nc2n1	n	n	n	n	x	n	n
COc1cccc(C(=O)NC(=S)Nc2ccccc2N2CCCCC2)c1	+	n	n	n	n	n	n
COc1ccc(CNC(=O)C2CCCN(S(=O)(=O)c3c(C)n[nH]c3C)C2)cc1 (stereo not given)	n	n	n	n	n	n	n
COc1ccc(NS(=O)(=O)c2cc(NC(=O)c3sccc3C)ccc2N2CCOCC2)cc1	+	n	n	n	n	n	n
CC(C)CNC(=O)c1ccccc1SCC(=O)NC12CC3CC(CC(C3)C1)C2	+	n	n	n	n	n	n
c1ccc(Cc2nn3c(Cn4nnc5ccccc54)nnc3s2)cc1	n	n	n	n	n	n	n
Cc1ccc([C@H]2C[C@H](n3cc(C4CC4)nn3)[C@@H](O)CN2Cc2cccs2)cc1	n	n	n	n	n	n	n
CCCNC(=O)N[C@H]1CC[C@@H](CCn2cc(-c3cccc(F)c3)nn2)O[C@@H]1CO	+	x	n	x	x	n	n
CCc1nnc(NS(=O)(=O)c2ccc(NC(=S)NC(=O)c3cccnc3)cc2)s1	+	n	n	n	n	n	n
O=C(N/N=C/CCc1ccccc1)c1ccc(CN2c3cccc4cccc(c34)S2(=O)=O)cc1	n	n	n	n	n	n	n
Cc1ccc(-c2noc(CSc3ccccc3)n2)cc1	n	n	n	n	n	x	x
COc1ccc(C(c2nnnn2-c2ccc(OC)cc2)N2CCN(C/C=C/c3ccccc3)CC2)cc1 (stereo not given)	n	n	n	n	x	x	x
OCCN1CCN(C(=S)Nc2cccc(C(F)(F)F)c2)CC1	n	n	n	n	n	x	x
COc1cccc(N2CCN(S(=O)(=O)c3ccc4ccccc4c3)CC2)c1	n	n	n	n	n	n	n
COC1=C(OC)C(=O)C(CCCCCCCCCCO)=C(C)C1=O	n	n	n	n	x	x	x
Cc1cc(/C=N/NC(N)=S)c(C)n1-c1ccc(Br)cc1	n	n	n	n	n	x	x
O=C(Cn1c(=O)[nH]c2ccsc2c1=O)NC1CCCCC1	+	n	n	n	n	n	n
CCC(C)Sc1ccc(-c2nc3cnccn3c2NC2CCCCC2)cc1 (stereo not given)	n	n	n	n	n	x	x
CC(=O)Nc1cc(-c2ccc(CO)cc2)cn2c(-c3ccc(F)c(Cl)c3)cnc12	+	n	n	n	x	n	n
COC(=O)/C(=C/Nc1ccccc1)[N+](=O)[O-]	x	n	n	n	n	n	n
C=CCN(C(=O)CCC(=O)Nc1cc(C)on1)C(C(=O)NC1CCCC1)c1ccc(C)cc1 (stereo not given)	n	n	n	n	n	x	x
Cc1cccc(/C=N/NC(=O)c2ccc(NC(=O)c3ccc(Cl)cc3)cc2)n1	+	n	n	n	n	n	n
Cc1cccc(C)c1NC(=O)C1c2ccccc2OCC(=O)N1Cc1ccc2c(c1)OCO2 (stereo not given)	n	n	n	n	x	x	x
SMILES	Myeloid diff 2	NadD inh	CendR NRP1 mod	FAS-TE inh	CRFBP-R2 block	Myeloid diff CP1	GFP autofluor
Cc1ccc(NC(=O)c2ccnc(C(C)(C)C)c2)cc1	n	n	n	n	n	n	n
CC(=O)CSc1nc2nccnc2[nH]1	n	n	n	n	n	x	x
Cc1cc(=O)[nH]c(SCCOc2cccc(C(F)(F)F)c2)n1	x	n	n	n	n	n	n
CC(=O)CC1c2cc(F)ccc2C=C(c2ccsc2)N1c1ccc(-c2ccc(C(N)=O)cc2)cc1 (stereo not given)	n	n	n	n	x	x	x
C[C@H]1CN([C@@H](C)CO)C(=O)c2cc(NC(=O)C3CCCCC3)ccc2O[C@H]1CN(C)S(=O)(=O)c1ccccc1	n	n	n	n	n	x	x
COc1cc2c(cc1OC)C(=O)N1[C@H]3c4ccccc4OC[C@@H]3[C@H](c3ccccc3)[C@]1(C)C(=O)N2	n	n	n	n	n	x	x
COc1ccccc1C1CC(c2ccc(Br)cc2)=NN1C(=O)c1cccnc1 (stereo not given)	n	n	n	n	n	n	n
O=C(Cn1cnc([N+](=O)[O-])n1)N/N=C/c1ccccc1O	n	n	n	n	n	x	x
COc1cc(C)nc(NS(=O)(=O)c2ccc(C)cc2)n1	n	n	n	n	n	n	n
COc1ccnc(Oc2ccc(C)cc2C)c1C#N	+	n	n	n	n	n	n
Cc1cnc(NC(=O)Cc2ccccc2Cl)s1	n	n	n	n	n	n	n
Cc1ccc(N(C)S(=O)(=O)c2cccc(C(=O)Nc3ccc(N4CCOCC4)cc3)c2)cc1	+	n	n	n	n	n	n
O=C(NCCCn1ccnc1)C(=O)NC1CCCCC1	+	n	n	n	n	n	n
OCc1ccccc1-c1ccc2nccn2c1	n	n	n	n	x	x	x
Cn1c(N)nc2nc[nH]c2c1=S	n	n	n	n	n	n	n
C=CCN1C=C/C(=C\C=C(C#N)C#N)c2ccccc21	+	n	n	n	n	n	n
O=C(NC1CCCCC1)C(c1ccnc2ccccc12)n1c(=O)c(-c2ccccc2)nc2ccccc21 (stereo not given)	n	x	n	x	x	x	x
CCc1ccc(C=C2SC(=S)N(CCCC(=O)Nc3ccc(C(=O)O)cc3)C2=O)cc1	n	n	n	n	x	n	n
C1=C(c2ccco2)N2CCN=C2S1	n	n	n	n	n	x	x
O=C(CCN1C(=O)/C(=C/C=C/c2ccccc2)SC1=S)Nc1cccnc1	n	n	n	n	n	x	x
CN(C)c1cccc(Nc2ccc(-c3ccc(OC(F)(F)F)cc3)cn2)c1	+	n	n	n	x	n	n
Cc1cc(N2CCN(c3nc4ccccc4s3)CC2)n2ncnc2n1	n	n	n	n	n	n	n
COc1ccc(CNC(=O)Cn2c(=O)oc3ccccc32)cc1OC	n	n	n	n	n	n	n
Cc1occc1C(=O)N/N=C/C(Br)=C/c1ccccc1	+	n	n	n	n	n	n
COc1ccc(N2CSC3=C(C#N)C(c4cccs4)CC(=O)N3C2)cc1 (stereo not given)	n	n	n	n	n	x	x
Cc1cccc(N2CCN(S(=O)(=O)c3c(C)[nH]c(=O)[nH]c3=O)CC2)c1C	n	n	n	n	n	n	n
Nc1nc(SCc2ccccc2)c2ncn(C3CCCO3)c2n1 (stereo not given)	n	n	n	n	n	n	n
CC(=O)c1ccc(OC2(C)CCN(Cc3ccc4ccccc4c3)C2)cc1 (stereo not given)	n	n	n	n	x	x	x

Source: PubChem BioAssay (several laboratories)
